Results on ten molecules are retold here after PubChem BioAssay (NCATS).

The nature of test [1]: qHTS profiling of the MIPE4 collection as inhibitors of Plasmodium falciparum (3D7) proliferation (AID 743344).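 Further: scaled between DMSO vehicle wells and 0.29 µM artemisinin as full inhibition.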 The conditions noted are these: P. falciparum 3D7 in erythrocytes, SYBR Green DNA fluorescence, 72 h; at 28.5 µM unless noted. Summed up:
(§1)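 Parasite DNA was quantified by SYBR Green I fluorescence (ex 485, em 535 nm) after overnight lysis in saponin/Triton buffer at room temperature. Cultures at 0.3% parasitemia and 2.5% hematocrit were first exposed to compound for 72 h at 37 C; signals were normalised to artemisinin (0.29 uM) and vehicle wells.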
On the technique in general: qHTS replaces the single test concentration by a dilution series.

Test [2] can be described thus: qHTS profiling of the MIPE4 collection as inhibitors of Plasmodium falciparum (DD2) proliferation (AID 743345). The conditions noted are these: P. falciparum Dd2 in erythrocytes, SYBR Green DNA, 72 h; at 28.5 µM unless noted. Summed up:
as §1

Test [3] can be described thus: qHTS profiling of the MIPE4 collection as inhibitors of Plasmodium falciparum (DD2) proliferation (Rep 2) (AID 743346). Conditions: P. falciparum Dd2 in erythrocytes, SYBR Green DNA, 72 h; at 28.5 µM unless noted. A digest of the protocol:
as §1

Test [4] is described as follows: qHTS profiling of the MIPE4 collection as inhibitors of Plasmodium falciparum (HB3) proliferation (AID 743347).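 Further: plate controls were DMSO vehicle wells for no effect and artemisinin wells for full effect.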 The conditions noted are these: P. falciparum HB3 in erythrocytes, SYBR Green DNA, 72 h; at 28.5 µM unless noted. Summed up:
as §1

Test [5] is described as follows: High-throughput drug toxicity screening in the BPDCN cell line Gen2.2 (AID 1224824).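 Further: cells exposed to compounds for 48 h before reading.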 The conditions noted are these: Gen2.2 BPDCN cells; at 45.8 µM (top of the series) unless noted. A digest of the protocol: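 Gen2.2 cells (500/well) in phenol red-free RPMI with 10% FBS were exposed to compounds for 48 h at 37 °C, 5% CO2. Viability was read by CellTiter-Glo luminescence and normalized to DMSO (100%) and 9.2 uM bortezomib (0%).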

Test [6] can be described thus: High-throughput drug toxicity screening in the BPDCN cell line Cal-1 (AID 1224825). The conditions noted are these: Cal-1 BPDCN cell viability, qHTS; at 45.8 µM (top of the series) unless noted. Summed up:
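CellTiter-Glo luminescence after 48 h compound exposure; percent activity scaled with DMSO as 100% and bortezomib (9.2 uM final) as 0%. Cal-1 cells seeded at 500/well in RPMI, 10% FBS, no phenol red.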

Test [7] can be described thus: qHTS assay for measurement of the activity of small molecule inhibitors on Zika virus induced Caspase-3 activity in human iPSC derived neural progenitor cells (hNPCs) (AID 1224857; active means well fitted curve in the direction sought with a large enough effect; an effect the other way counts as inactive or inconclusive; further: % of control where 0% means no effect; nearly all actives have a fitted effect of over 65% in size). Summed up: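 Caspase-3/7 induction by a 6-hour ZIKV infection was quantified with a luminescent Caspase-Glo 3/7 reagent incubated 30 minutes at room temperature. Compounds were preincubated with hNPCs for 1 hour; inhibition was calculated against uninfected and infected control wells.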

Test [8] is described as follows: qHTS assay for measurement of the activity of small molecule inhibitors on Zika virus induced Caspase-3 activity in human astrocytoma cells (AID 1224859; active means well fitted curve in the direction sought with a large enough effect; an effect the other way counts as inactive or inconclusive;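 further: plate controls were ZIKV-infected untreated cells for no effect and uninfected cells for full effect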). A digest of the protocol:
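In SNB-19 cells plated at 250 cells/well and grown 16-20 h, compounds were applied 1 h before ZIKV (2 FFU/cell). Six hours later caspase-3/7 luminescence was recorded.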

A short description of test [9]: qHTS profiling for inhibitors of Plasmodium falciparum (HB3) proliferation (AID 743324; active means well fitted curve in the direction sought with a large enough effect; an effect the other way counts as inactive or inconclusive;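 further: 100% = DMSO vehicle wells and 0% = artemisinin-treated control wells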). Conditions: Plasmodium falciparum HB3 blood-stage proliferation; at 28.7 µM (top of the series) unless noted. Summed up:
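SYBR Green fluorescence (485 ex/535 em) of lysed cultures, incubated overnight at room temperature in the dark, quantifies parasite DNA. Infected erythrocytes at 0.3% parasitemia and 2.5% hematocrit were exposed 72 h; values normalized to DMSO and 0.29 uM artemisinin controls.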

Test [10] in a line: qHTS Screen of the MIPE 4.0 Collection Against Ewings Sarcoma (RDES) (AID 1259252; active means well fitted curve in the direction sought with a large enough effect; an effect the other way counts as inactive or inconclusive; further: nearly all actives have a fitted effect of over 35% in size; further: potency means the concentration at half of the fitted maximal effect). Summed up: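 Viability screen: 48 h incubation at 37C, 95% humidity, 5% CO2 with serially titrated compound, followed by CellTiter-Glo readout.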

Results filed as inconclusive are left out. The source made the active and inactive calls. Unless noted, how the calls were made is not given here.

Regarding `CCCCC(F)(F)[C@@]1(O)CC[C@H]2[C@H](CC(=O)[C@@H]2CCCCCCC(=O)O)O1`, the parasite growth, % of DMSO control in test [1] was found to be 77.3%. The molecule also yielded a parasite growth remaining, % of DMSO control (lower = more inhibition) in test [2] of 99.5%. Also, in test [3], the parasite growth, % of control (lower = inhibition) came to 70.3%. In addition, in test [4], the growth, % of control worked out at 83%. The cell viability, % of control (lower = more cytotoxic) in test [5] stood at 92.5%. In addition, in [6], the viability (% of control) came to 106%. Besides, the Potency entry in test [7] and in test [8] was “inactive” each time.
In turn, `O=C1NC(=O)C(c2cnc3ccccn23)=C1c1cn2c3c(cccc13)CN(C(=O)N1CCOCC1)CC2` came in with a remaining proliferation (% of control), lower = more inhibition in [9] of 10.8%. In test [1], the parasite growth, % of DMSO control worked out at 22.1%. In addition, the parasite growth remaining, % of DMSO control (lower = more inhibition) in [2] is 88%. In [3], this molecule registered a parasite growth, % of control (lower = inhibition) of 59.2%. In [4], this molecule had a growth, % of control of 54.5%. In test [5], the cell viability, % of control (lower = more cytotoxic) worked out at 36.5%. Besides, in [6], the viability (% of control) is 24.4%. Besides, the Potency result in test [7] and in test [8] was “inactive” in each case.
Take `COC1CCC(C(=O)c2ccc3nc4c(cc3c2)CCCO4)CC1` (stereo not drawn): the parasite growth remaining, % of DMSO control (lower = more inhibition) in test [2] came out at 31.2%. For the same molecule, the parasite growth, % of control (lower = inhibition) in [3] was found to be 15.9%. In test [4], this molecule yielded a growth, % of control of 11.8%. Besides, the cell viability, % of control (lower = more cytotoxic) in test [5] is 98%. Besides, in test [6], the viability (% of control) is 85.9%. For the same molecule, the Potency entry in test [7] and in test [8] was “inactive” in each case. Further, the Potency in [10] was 13.2 µM (active).
Regarding `O=C(O)Cc1cccc(OCCCN(Cc2cccc(C(F)(F)F)c2Cl)CC(c2ccccc2)c2ccccc2)c1`, the remaining proliferation (% of control), lower = more inhibition in test [9] was 5.3%. In test [1], this molecule returned a parasite growth, % of DMSO control of 20.8%. This molecule also had a parasite growth, % of control (lower = inhibition) in test [3] of 18.9%. The growth, % of control in test [4] was determined as 15.4%. In addition, the cell viability, % of control (lower = more cytotoxic) in test [5] came out at 170%. Besides, in test [6], the viability (% of control) is 117%. Further, the Potency result in test [7] and in test [8] was “inactive” each time.
As to `CCOC(=O)[C@H]1O[C@H]1C(=O)N[C@@H](CC(C)C)C(=O)NCCC(C)C`, in [2], the parasite growth remaining, % of DMSO control (lower = more inhibition) amounted to 12.9%. In [3], this molecule registered a parasite growth, % of control (lower = inhibition) of 15.6%. Also, the growth, % of control in [4] was 4.47%. Besides, in [5], the cell viability, % of control (lower = more cytotoxic) stood at 74.8%. Further, the viability (% of control) in test [6] turned out to be 95%. The Potency entry in test [7], in [8] and in test [10] was “inactive” each time.
In turn, `C[C@H]1[C@H](O)O[C@@H]2O[C@@]3(C)CC[C@@H]4[C@H](C)CC[C@@H]1[C@@]24OO3` returned a parasite growth, % of DMSO control in test [1] of 18.9%. The molecule further had a parasite growth remaining, % of DMSO control (lower = more inhibition) in test [2] of 7.23%. The molecule further registered a parasite growth, % of control (lower = inhibition) in test [3] of 13.8%. The growth, % of control in test [4] turned out to be 11.1%. In test [5], the cell viability, % of control (lower = more cytotoxic) worked out at 15.8%. The viability (% of control) in test [6] came out at 7.2%. Also, the Potency result in test [7] and in test [8] was “inactive” throughout.
As to `COc1cccc(OC)c1-c1cc(C(=O)NC2(C(=O)O)C3CC4CC(C3)CC2C4)nn1-c1ccnc2cc(Cl)ccc12` (stereo not drawn), in [9], the remaining proliferation (% of control), lower = more inhibition came out at 47.3%. The parasite growth, % of DMSO control in [1] came to 31.4%. Besides, the parasite growth remaining, % of DMSO control (lower = more inhibition) in test [2] came out at 33.7%. In test [3], this molecule came in with a parasite growth, % of control (lower = inhibition) of 29.8%. In addition, the growth, % of control in [4] is 7.09%. For the same molecule, in [5], the cell viability, % of control (lower = more cytotoxic) came out at 119%. In test [6], the viability (% of control) turned out to be 128%. The Potency entry in [7] and in [8] was “inactive” throughout.
As for `C[C@H]1O[C@@H](n2cc(F)c(=O)[nH]c2=O)[C@H](O)[C@H]1O`, in [2], the parasite growth remaining, % of DMSO control (lower = more inhibition) came out at 13.5%. The parasite growth, % of control (lower = inhibition) in test [3] was determined as 7.59%. The growth, % of control in test [4] is 53%. Moreover, the cell viability, % of control (lower = more cytotoxic) in test [5] was 170%. The viability (% of control) in test [6] turned out to be 28.4%. Moreover, the Potency entry in test [7] and in [8] was “inactive” throughout. In addition, the Potency in test [10] was 18.7 µM (active).
As for `CCc1cc(-c2n[nH]c(C)c2-c2ccc3c(c2)OCCO3)c(O)cc1O`, the remaining proliferation (% of control), lower = more inhibition in test [9] was 74.6%. In test [1], this molecule registered a parasite growth, % of DMSO control of 49.4%. The molecule also came in with a parasite growth remaining, % of DMSO control (lower = more inhibition) in [2] of 57.9%. In [3], this molecule registered a parasite growth, % of control (lower = inhibition) of 31.5%. Besides, the growth, % of control in test [4] came out at 39.1%. The cell viability, % of control (lower = more cytotoxic) in test [5] stood at 7.68%. For the same molecule, in test [6], the viability (% of control) turned out to be 9.12%. For the same molecule, the Potency result in test [7] and in [8] was “inactive” throughout.
For `COc1cc2c(cc1OC)[C@@H]1Cc3ccc(OC)c(OC)c3CN1CC2`, the parasite growth remaining, % of DMSO control (lower = more inhibition) in test [2] was 36.6%. Besides, the parasite growth, % of control (lower = inhibition) in test [3] was determined as 26.7%. In [4], this molecule yielded a growth, % of control of 11.1%. Besides, in [5], the cell viability, % of control (lower = more cytotoxic) came to 132%. Further, the viability (% of control) in test [6] worked out at 20.2%. Also, the Potency entry in [7] and in test [8] was “inactive” each time. Besides, in test [10], the Potency was 7.43 µM (active).
